Some test systems named below: NEK11; NEK1; NEK2; NEK3; NEK4; NEK5; NEK6; NEK7; NEK9; NLK; PAK1; PAK2; PAK3; PAK4; PAK6; PAK7.
Holding throughout (details): concentration: 1 μM, replicates: in singlicate; n = 1
The test system of a further assay is T1, NIK.
T1 construct: gene MAP3K14

The next assay deals with T2, NIM1.
T2 construct: gene MGC42105

Another assay has as its system T3, OSR1.
T3 construct: gene OXSR1

In the next assay the test system is T4, PCTK1.
T4 construct: gene CDK16
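Note: KINOMEscan kinase panel screen.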

For the molecule `Cl.c1ccc(-c2ccc3c(Nc4ccc5[nH]ncc5c4)ccnc3c2)nc1` [GW440137], the “%Inh” value with NEK11 is 0%; in the assay on NEK1, 0%; with NEK2 it was 0%; in the assay with NEK3 it was 11%; with NEK4, 0%; in the assay with NEK5, 13%. Moreover, the “%Inh” value is given as 0% in the assay with NEK6; 0% in the assay on NEK7; 7% in the assay on NEK9; 10% with NIK; 14% in the assay on NIM1; 28% in the assay with NLK. Also, the “%Inh” value in the assay on OSR1 came to 5%; in the assay on PAK1, 10%; with PAK2, 0%; in the assay with PAK3 it was 0%; with PAK4, 0%; in the assay with PAK6, 3%. Besides, the “%Inh” value worked out at 0% in the assay with PAK7 and 2% with PCTK1.

For `COc1cccc(C(=O)Nc2cccc(Oc3ccc4nc(NC(=O)C5CC5)cn4n3)c2)c1`, the “%Inh” value with NEK11 is recorded as 0%; in the assay on NEK1 it was 16%; in the assay with NEK2, 8%; in the assay with NEK3, 19%; in the assay with NEK4, 0%; in the assay with NEK5 it was 23%. Also, the “%Inh” value with NEK6 was 5%; in the assay on NEK7, 0%; in the assay on NEK9, 0%; in the assay on NIK, 0%; with NIM1, 0%; in the assay with NLK, 0%. Further, the “%Inh” value is 0% with OSR1; 17% with PAK1; 26% with PAK2; 23% in the assay on PAK3; 18% in the assay on PAK4; 15% with PAK6. For the same molecule, the “%Inh” value with PAK7 and in the assay with PCTK1 was 0% throughout.

As to `c1ccc(-c2n[nH]cc2Nc2ccnc3ccccc23)nc1` [GW694077], the “%Inh” value is 0% with NEK11; 7% with NEK1; 99.1% in the assay with NEK2; 3% with NEK3; 0% in the assay with NEK4; 6% with NEK5. Also, the “%Inh” value in the assay with NEK6 amounted to 0%; in the assay with NEK7 it was 0%; in the assay with NEK9, 41%; in the assay with NIK, 19%; in the assay on NIM1, 25%; in the assay on NLK it was 53%. The “%Inh” value is listed as 7% in the assay on OSR1; 6% in the assay on PAK1; 50% in the assay on PAK2; 1% in the assay with PAK3; 20% in the assay with PAK4; 0% with PAK6. In addition, the entries for the “%Inh” value with PAK7 and in the assay on PCTK1 were 2% and 4%, respectively.

For the molecule `COCCOCCOc1cc2ncc3c4ccc(C#N)cc4[nH]c3c2cc1OC`, the “%Inh” value with NEK11 was determined as 0%; with NEK1, 0%; with NEK2, 53%; in the assay on NEK3, 33%; in the assay on NEK4, 0%; with NEK5, 0%. Moreover, the “%Inh” value in the assay on NEK6 stood at 0%; with NEK7, 15%; with NEK9 it was 7%; with NIK, 65%; in the assay on NIM1, 48%; with NLK, 19%. Further, the “%Inh” value with OSR1 is on record as 0%; with PAK1 it was 18%; in the assay on PAK2 it was 22%; in the assay with PAK3, 21%; in the assay with PAK4 it was 19%; in the assay on PAK6, 10%. The “%Inh” value came to 1% in the assay with PAK7 and 0% in the assay on PCTK1.

As to `CC(=O)Nc1nc2cnc(Nc3cc(NC(=O)c4cccc(C5(C#N)CC5)c4Cl)ccc3C)nc2s1`, the “%Inh” value was 0% in the assay on NEK11; 0% with NEK1; 0% in the assay on NEK2; 18% with NEK3; 10% with NEK4; 0% in the assay with NEK5. In addition, the “%Inh” value in the assay on NEK6 is given as 4%; in the assay on NEK7 it was 7%; in the assay with NEK9 it was 14%; in the assay on NIK, 0%; in the assay on NIM1, 6%; in the assay on NLK, 33%. The “%Inh” value with OSR1 came out at 0%; in the assay with PAK1, 12%; with PAK2, 0%; with PAK3, 0%; with PAK4, 7%; with PAK6, 0%. Also, the “%Inh” value is reported as 9% in the assay with PAK7 and 6% in the assay on PCTK1.

For `CCc1ccc(-c2ccc3c(c2)-c2c(cnn2C)S(=O)(=O)N3C)cc1`, the “%Inh” value in the assay on NEK11 came out at 0%; with NEK1, 0%; in the assay with NEK2, 5%; in the assay with NEK3 it was 0%; with NEK4, 0%; with NEK5 it was 0%. The “%Inh” value stood at 0% in the assay on NEK6; 0% with NEK7; 0% with NEK9; 0% in the assay on NIK; 0% in the assay with NIM1; 11% in the assay on NLK. The “%Inh” value in the assay on OSR1 was determined as 0%; in the assay on PAK1 it was 0%; in the assay with PAK2 it was 2%; in the assay with PAK3 it was 0%; in the assay with PAK4 it was 1%; in the assay with PAK6, 9%. Moreover, the “%Inh” value with PAK7 and in the assay with PCTK1 was 0% throughout.

As for `COc1cc(Nc2nccc(-c3c(-c4cccc(NC(=O)c5c(F)cccc5F)c4)nn4ncccc34)n2)cc(OC)c1OC` [GSK327238], the “%Inh” value in the assay with NEK11 worked out at 0%; in the assay with NEK1, 0%; in the assay with NEK2, 92.7%; in the assay on NEK3 it was 0%; in the assay with NEK4, 12%; with NEK5, 58%. Also, the “%Inh” value turned out to be 17% in the assay with NEK6; 18% in the assay with NEK7; 41% in the assay on NEK9; 13% with NIK; 0% with NIM1; 82% in the assay with NLK. Besides, the “%Inh” value in the assay on OSR1 is reported as 19%; in the assay on PAK1, 70%; with PAK2, 9%; in the assay on PAK3 it was 36%; with PAK4 it was 0%; in the assay on PAK6, 11%. The “%Inh” value in the assay with PAK7 stood at 41%; with PCTK1, 11%.

As for `Cn1cc(-c2[nH]c3cc(NC(=O)[C@H](N)C4CCCCC4)cc4c3c2C=NNC4=O)cn1`, the “%Inh” value in the assay on NEK11 is 89%; with NEK1, 70%; in the assay with NEK2, 21%; in the assay on NEK3, 32%; in the assay with NEK4 it was 0%; in the assay on NEK5, 54%. Further, the “%Inh” value in the assay on NEK6 came out at 2%; with NEK7 it was 0%; in the assay with NEK9, 11%; in the assay with NIK it was 3%; with NIM1 it was 96.8%; in the assay with NLK, 0%. Also, the “%Inh” value with OSR1 is reported as 17%; in the assay with PAK1, 27%; with PAK2, 25%; in the assay with PAK3, 83%; in the assay with PAK4 it was 99.5%; in the assay with PAK6, 99.2%. Also, the “%Inh” value in the assay on PAK7 stood at 97.9%; in the assay with PCTK1, 8%.

These data come from paper PMC5540273 (PLoS ONE, 2017).
